One assay deals with Staphylococcus aureus. As to conditions: Concentration 32 ug.mL-1;; ASSAY_TEST Inhibition of Bacterial Growth; detection method Absorption (OD600); MEDIA CAMHB; plate type 384well; NBS; CORNING #3640; time 18 hr.
The test system of another assay is Escherichia coli. To be noted: Concentration 32 ug.mL-1;; ASSAY_TEST Inhibition of Bacterial Growth; detection method Absorption (OD600); MEDIA CAMHB; plate type 384well; NBS; CORNING #3640; time 18 hr.

Measured potencies and affinities stand elsewhere.

Turning to `Cc1ccc(-c2ccc3nn(CC(=O)Nc4ccc(C#N)cc4)c(=O)n3n2)cc1C`, the figures for the Inhibition in the assay with Staphylococcus aureus and in the assay with Escherichia coli were 8.65% and 0.46%, respectively.

For the compound `COc1cc(NC(=O)CSc2nnc3c(=O)n(-c4cccc(F)c4)ccn23)cc(OC)c1`, the Inhibition (in general, the relative decrease from the control value, in per cent) with Staphylococcus aureus is on record as 10.57%; in the assay on Escherichia coli, -3.07%.

As to `O=C(Cn1nc2c(N3CCOCC3)nccn2c1=O)NCc1ccccc1Cl`, the Inhibition is 17.61% in the assay with Staphylococcus aureus and 4.36% in the assay with Escherichia coli.

Consider `COc1cc(NC(=O)Cn2nc3ccc(SCc4ccc(Cl)cc4)nn3c2=O)cc(OC)c1`, for which the figures for the Inhibition in the assay on Staphylococcus aureus and in the assay on Escherichia coli were -3.52% and -10.62%, respectively.

For the compound `CCN(C(=O)Cn1nc2cc(C)nc(Nc3ccc(C)c(F)c3)n2c1=O)c1ccccc1`, the results for the Inhibition in the assay on Staphylococcus aureus and in the assay with Escherichia coli were 15.67% and -1.02%, respectively.

Turning to `Cc1cccc(C)c1NC(=O)CSc1nnc2c3cc(-c4ccccc4)nn3ccn12`, the Inhibition in the assay on Staphylococcus aureus is -21.6%; in the assay on Escherichia coli, -21.37%.

Regarding `COc1ccc(NC(=O)Cn2nc3c(SC4CCCCC4)nccn3c2=O)cc1Cl`, the Inhibition is listed as -11.83% with Staphylococcus aureus and -6.21% with Escherichia coli.

Take `COc1ccc(NC(=O)Cn2nc3nc(N4CCOCC4)ccn3c2=O)cc1Cl`: the Inhibition is recorded as 7.8% in the assay on Staphylococcus aureus and -5.98% in the assay on Escherichia coli.

Regarding `CCC(C)NC(=O)Cn1nc2n(Cc3cccs3)c(=O)c3sccc3n2c1=O` (configuration not stated), the Inhibition is on record as 3.01% in the assay on Staphylococcus aureus and -5.74% in the assay with Escherichia coli.

With `O=C(Cn1nc2c(N3CCSCC3)nc3ccccc3n2c1=O)NCc1ccccc1`, the Inhibition with Staphylococcus aureus is reported as 1.1%; in the assay with Escherichia coli it was -1.64%.

On to `O=C(CSc1nnc2c(=O)n(-c3ccc(Br)cc3)ccn12)Nc1ccc(F)cc1`, for which the Inhibition in the assay on Staphylococcus aureus is recorded as 9.36%; in the assay on Escherichia coli, -1.5%.

`O=C(Cn1nc2ccc(SC3CCCCC3)nn2c1=O)Nc1ccc2c(c1)CCC2`: the Inhibition is listed as 4.8% in the assay with Staphylococcus aureus and -2.69% with Escherichia coli.

In the case of `O=C(Cn1nc2c(Sc3cccc(F)c3)nccn2c1=O)Nc1cccc(Br)c1`, the Inhibition with Staphylococcus aureus was found to be 3.89%; in the assay with Escherichia coli, 0.56%.

As to `O=S(=O)(c1cccn2cnnc12)N(Cc1ccc(F)cc1)c1ccc(F)cc1`, the Inhibition with Staphylococcus aureus is 8.29%; in the assay on Escherichia coli, -3.31%.

Consider `COc1ccc(NC(=O)Cn2nc3c4cc(-c5ccc(Cl)cc5)nn4ccn3c2=O)c(OC)c1`, for which the values for the Inhibition with Staphylococcus aureus and in the assay with Escherichia coli were 9.6% and 5.1%, respectively.

For `Cc1nnc2ccc(S(=O)(=O)N(Cc3cccc(Cl)c3)c3ccc(F)cc3)cn12`, the Inhibition with Staphylococcus aureus is listed as 3.62%; in the assay on Escherichia coli it was -8.44%.

(Values after ChEMBL document CHEMBL4513146, “CO-ADD screening of Karazin Kharkiv National University (Ukraine) compounds”.)
